# Results from PubChem BioAssay AID1835 (Johns Hopkins Ion Channel Center, 2009).
# Out of some 2,400 compounds screened, about 750 (31%) were called active. This is one part of the list. Unmarked numbers belong to inactive results.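 How the source made its calls: active means median signal gain over dofetilide-blocked control wells reaching their mean plus 3 SD, so readout 1 at least 0; inactive means the rest.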
# Molecular target: Voltage-gated inwardly rectifying potassium channel KCNH2 (Homo sapiens) (UniProt Q12809)
# Sequence (Q12809 whole entry, looked up): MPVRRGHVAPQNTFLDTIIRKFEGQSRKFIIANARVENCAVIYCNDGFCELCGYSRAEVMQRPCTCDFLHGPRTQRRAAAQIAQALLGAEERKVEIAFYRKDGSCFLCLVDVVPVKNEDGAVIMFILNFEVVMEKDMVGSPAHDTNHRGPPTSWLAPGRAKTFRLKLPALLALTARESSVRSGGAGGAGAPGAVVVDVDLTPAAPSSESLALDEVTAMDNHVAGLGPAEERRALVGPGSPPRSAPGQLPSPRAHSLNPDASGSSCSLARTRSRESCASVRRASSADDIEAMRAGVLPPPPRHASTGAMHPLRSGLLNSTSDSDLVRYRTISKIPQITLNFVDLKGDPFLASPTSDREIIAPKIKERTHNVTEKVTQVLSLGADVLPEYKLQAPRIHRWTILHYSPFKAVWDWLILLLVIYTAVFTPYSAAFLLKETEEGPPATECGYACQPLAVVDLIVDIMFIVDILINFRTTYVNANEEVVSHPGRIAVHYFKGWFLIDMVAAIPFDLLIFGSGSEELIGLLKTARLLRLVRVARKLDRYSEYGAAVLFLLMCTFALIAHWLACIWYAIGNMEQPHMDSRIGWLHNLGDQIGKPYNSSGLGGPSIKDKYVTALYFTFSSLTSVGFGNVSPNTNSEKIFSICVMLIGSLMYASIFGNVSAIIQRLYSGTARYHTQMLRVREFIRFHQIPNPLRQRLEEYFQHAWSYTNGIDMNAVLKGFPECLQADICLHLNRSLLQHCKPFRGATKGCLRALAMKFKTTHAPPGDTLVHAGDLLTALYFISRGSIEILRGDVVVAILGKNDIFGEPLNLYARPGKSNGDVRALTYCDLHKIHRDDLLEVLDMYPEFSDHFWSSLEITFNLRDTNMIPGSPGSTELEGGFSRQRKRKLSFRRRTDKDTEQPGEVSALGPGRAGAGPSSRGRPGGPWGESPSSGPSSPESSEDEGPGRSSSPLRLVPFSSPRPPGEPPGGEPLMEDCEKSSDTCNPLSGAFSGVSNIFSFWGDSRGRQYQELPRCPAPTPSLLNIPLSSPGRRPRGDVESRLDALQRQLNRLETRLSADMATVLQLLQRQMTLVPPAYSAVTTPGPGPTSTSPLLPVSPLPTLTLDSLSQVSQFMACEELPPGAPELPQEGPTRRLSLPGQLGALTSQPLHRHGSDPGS
# Experiment: hERG protection against dofetilide inhibition, confirmation, cell-based, thallium flux, duplicate retest, dofetilide IC70 (AID 1835)
# Details: hERG cell line, FluxOR thallium flux, dofetilide-blocked; at 10 µM; stronger effect = higher value
SMILES,"activity increase over dofetilide control, less the hit threshold",activity increase over dofetilide control
Cc1ccc(/C=C2\C(=O)NC(=S)N(c3ccc(F)cc3)C2=O)s1,,5% (active)
O=C1NC(=S)N(c2ccc(F)cc2)C(=O)/C1=C/c1ccco1,,4% (active)
CC(C)(C)c1ccc(OC(=O)N2CCCCC2)cc1,-16%,
O=C1NC(=O)C(=Cc2ccc(-c3ccc(Cl)cc3)o2)C(=O)N1,,-1%
COc1ccc2c3c1OC1C(O)C=CC4C(C2)[N+](C)(C)CCC341 (centres undefined),,-2%
COc1ccc2c(c1)/C(=C/c1cnc[nH]1)C(=O)N2,-6%,
COc1ccc(CN2CCCC(C(=O)c3sccc3C)C2)cc1O (centres undefined),-21%,
CCOC(=O)c1c(NS(=O)(=O)c2ccccc2)n(CCCOC)c2nc3ccccc3nc12,65% (active),
CCn1nc(/C=C/c2ccccc2)nc2c(=O)n(C)c(=O)nc1-2,-22%,
CC1N=C(c2ccccc2Cl)c2cc(Br)ccc2NC1=O (centres undefined),,-24%
O=C1NC(=O)C(=Cc2ccc(-c3cc(Cl)ccc3[N+](=O)[O-])o2)C(=O)N1,,-20%
O=C(Cn1ncc2c3ccccc3n(Cc3ccccc3F)c2c1=O)N1CCC2(CC1)OCCO2,,2% (active)
Cc1nc2ccccc2c(=O)n1-c1cc([N+](=O)[O-])cc([N+](=O)[O-])c1,,-26%
CC(=NCc1ccco1)c1c(O)n(-c2ccc(C)cc2)c(=O)[nH]c1=O,,-19%
O=c1c2ccccc2[nH]c(=S)n1-c1ccc2c(c1)OCCO2,-26%,
COc1ccc(-c2nc(CSCC(=O)N3CCC4(CC3)OCCO4)c(C)o2)cc1OC,,-23%
Oc1cccc2cccnc12,-5%,
C1CCC2S[C@H]3CCCCC3NC2C1 (some centres undefined),-17%,
CCCCN1C(=O)/C(=C/c2ccc(N3CCCCCC3)cc2)C(=O)NC1=S,,-4%
CN1C(=O)/C(=C\c2ccc(Br)s2)C(=O)NC1=S,,26% (active)
Cc1ccccc1N1C(=O)/C(=C/c2ccco2)C(=O)NC1=S,,14% (active)
N#CC1=C(N)Oc2c(c(=O)oc3ccccc23)C1c1cccnc1 (centres undefined),8% (active),
COc1ccc(OC)c(N2C(=O)/C(=C/c3ccco3)C(=O)NC2=S)c1,,0%
O=C(O)c1c[nH]c2ccc(S(=O)(=O)N(CCCl)CCCl)cc12,-11%,
